Measured values published in PubChem BioAssay (NCATS).
Inconclusive results are not listed. Active and inactive are the calls of the source. The call rests on the fitted dose curve; in most records, active means well fitted curve in the direction sought with a large enough effect; inconclusive means small, poorly fitted or top-dose-only effect, or another doubt; inactive means no such curve, though single readings can be large; an effect the other way counts as inactive or inconclusive.

Experiments:
[1] = target: Tumor susceptibility gene 101 protein (Homo sapiens) (UniProt Q99816); experiment: qHTS Assay for Iinhibitors of HIV-1 Budding by Blocking the Interaction of PTAP/TSG101: Hit Validation (AID 651600); further: nearly all actives have a fitted effect of over 70% in size; further: potency means the concentration at half of the fitted maximal effect; on activity change, negative = inhibition: on the % scale 0 is the no-effect control and ±100 the full control effect
Outline: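 Fluorescence polarization binding assay: Tsg101 binding domain (10 uM) mixed with compounds and FITC-labeled PTAP peptide (50 nM) in HEPES pH 7.5, 0.15 M NaCl, 0.01% Tween 20, EDTA, TCEP; 20 min at r.t.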

[2] = target: Rap guanine nucleotide exchange factor 3 (Homo sapiens) (UniProt O95398); experiment: Confirmatory qHTS for antagonist of cAMP-regulated guanine nucleotide exchange factor 3 (EPAC1) (AID 1645880); details: EPAC1 Rap1B-BODIPY-GDP exchange, fluorescence; activity, negative = inhibition: at 115 µM (top of the series); further: nearly all actives have a fitted effect of over 55% in size; further: potency means the concentration at half of the fitted maximal effect;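 on activity, negative = inhibition: plate controls were DMSO only for no effect and full effect of the ATA control for full effect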
Outline: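 Released BODIPY-GDP fluoresces less than Rap1-bound BODIPY-GDP; the signal is followed at 480/540 nm at 5-min intervals over 30 min, after 5 min at room temperature. Reactions contain 100 nM EPAC1, 250 nM RAP1B-BODIPY-GDP and 50 uM GDP; results are normalized to ATA and DMSO.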

[3] = target: Rap guanine nucleotide exchange factor 3 (Homo sapiens) (UniProt O95398); experiment: Confirmatory qHTS for agonist of cAMP-regulated guanine nucleotide exchange factor 3 (EPAC1) (AID 1645881); further: nearly all actives have a fitted effect of over 75% in size; further: potency means the concentration at half of the fitted maximal effect;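 on activation: EPAC1 catalysed release of BODIPY-GDP from Rap1B seen as fluorescence loss; 100% = effect of cAMP agonist control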
[4] = target: Rap guanine nucleotide exchange factor 4 (Homo sapiens) (UniProt Q8WZA2); experiment: Confirmatory qHTS for antagonist of cAMP-regulated guanine nucleotide exchange factor 4 (EPAC2) (AID 1645885); further: on the % scale 0 is the no-effect control and ±100 the full control effect; nearly all actives have a fitted effect of over 25% in size
[5] = target: Rap guanine nucleotide exchange factor 3 (Homo sapiens) (UniProt O95398); experiment: Counterscreen qHTS for antagonist of cAMP-regulated guanine nucleotide exchange factor 3 (EPAC1) (AID 1645888); further: % of control where 0% means no effect
Outline: (§1)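 Rap1B-BODIPY-GDP 250 nM + GDP 50 uM; cpds 7-pt, final 9.74 nM–152 uM (activator mode) or from 7.32 nM upwards (inhibitor mode); RT; FI 480/540 nm at 5 and 30 min, then ± cAMP, reread.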

[6] = target: Rap guanine nucleotide exchange factor 3 (Homo sapiens) (UniProt O95398); experiment: Counterscreen qHTS for agonist of cAMP-regulated guanine nucleotide exchange factor 3 (EPAC1) (AID 1645889); further: nearly all actives have a fitted effect of over 40% in size; further: potency means the concentration at half of the fitted maximal effect; on activation: % of control where 0% means no effect
Outline: as §1

Chain of Rap guanine nucleotide exchange factor 4 (Homo sapiens) (Q8WZA2 whole entry, looked up): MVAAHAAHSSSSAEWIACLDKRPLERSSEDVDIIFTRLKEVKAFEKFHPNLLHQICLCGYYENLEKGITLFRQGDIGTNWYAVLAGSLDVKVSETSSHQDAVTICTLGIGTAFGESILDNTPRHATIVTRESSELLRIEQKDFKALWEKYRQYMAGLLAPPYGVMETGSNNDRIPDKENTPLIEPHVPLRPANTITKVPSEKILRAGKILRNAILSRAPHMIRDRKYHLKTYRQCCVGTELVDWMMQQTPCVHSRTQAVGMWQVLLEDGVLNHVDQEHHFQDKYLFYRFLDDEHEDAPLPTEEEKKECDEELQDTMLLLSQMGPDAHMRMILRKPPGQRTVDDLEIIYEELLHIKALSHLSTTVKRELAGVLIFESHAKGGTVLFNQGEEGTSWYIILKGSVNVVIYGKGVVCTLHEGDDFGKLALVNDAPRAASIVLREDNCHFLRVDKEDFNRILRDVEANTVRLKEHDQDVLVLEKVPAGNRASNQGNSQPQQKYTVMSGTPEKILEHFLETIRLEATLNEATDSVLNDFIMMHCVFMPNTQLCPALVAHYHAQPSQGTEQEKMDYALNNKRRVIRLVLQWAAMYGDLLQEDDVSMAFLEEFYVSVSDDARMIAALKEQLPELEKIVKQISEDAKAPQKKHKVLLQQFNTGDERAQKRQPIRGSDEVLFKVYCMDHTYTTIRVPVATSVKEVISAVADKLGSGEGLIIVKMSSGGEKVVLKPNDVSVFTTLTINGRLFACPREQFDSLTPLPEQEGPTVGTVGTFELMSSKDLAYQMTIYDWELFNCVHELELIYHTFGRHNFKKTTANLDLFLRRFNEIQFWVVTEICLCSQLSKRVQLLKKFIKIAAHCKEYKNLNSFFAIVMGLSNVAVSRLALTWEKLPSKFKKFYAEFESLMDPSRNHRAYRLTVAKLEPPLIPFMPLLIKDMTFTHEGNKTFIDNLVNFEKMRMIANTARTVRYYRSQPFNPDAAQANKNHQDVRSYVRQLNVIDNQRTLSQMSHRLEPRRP
Chain of Tumor susceptibility gene 101 protein (Homo sapiens) (Q99816 whole entry, looked up, the tested form may be a part): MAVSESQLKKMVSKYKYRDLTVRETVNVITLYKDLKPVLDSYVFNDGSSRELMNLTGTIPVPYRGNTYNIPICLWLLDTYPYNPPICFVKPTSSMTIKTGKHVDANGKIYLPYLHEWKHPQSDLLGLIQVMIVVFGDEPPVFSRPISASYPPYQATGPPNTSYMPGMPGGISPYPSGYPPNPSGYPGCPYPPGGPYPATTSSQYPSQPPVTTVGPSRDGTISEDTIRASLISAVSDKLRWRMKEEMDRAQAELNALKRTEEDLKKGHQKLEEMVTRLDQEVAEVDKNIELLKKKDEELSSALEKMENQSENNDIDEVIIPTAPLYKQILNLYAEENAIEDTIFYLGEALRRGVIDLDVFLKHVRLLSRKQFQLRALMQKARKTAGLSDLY
Chain of Rap guanine nucleotide exchange factor 3 (Homo sapiens) (O95398 whole entry, looked up): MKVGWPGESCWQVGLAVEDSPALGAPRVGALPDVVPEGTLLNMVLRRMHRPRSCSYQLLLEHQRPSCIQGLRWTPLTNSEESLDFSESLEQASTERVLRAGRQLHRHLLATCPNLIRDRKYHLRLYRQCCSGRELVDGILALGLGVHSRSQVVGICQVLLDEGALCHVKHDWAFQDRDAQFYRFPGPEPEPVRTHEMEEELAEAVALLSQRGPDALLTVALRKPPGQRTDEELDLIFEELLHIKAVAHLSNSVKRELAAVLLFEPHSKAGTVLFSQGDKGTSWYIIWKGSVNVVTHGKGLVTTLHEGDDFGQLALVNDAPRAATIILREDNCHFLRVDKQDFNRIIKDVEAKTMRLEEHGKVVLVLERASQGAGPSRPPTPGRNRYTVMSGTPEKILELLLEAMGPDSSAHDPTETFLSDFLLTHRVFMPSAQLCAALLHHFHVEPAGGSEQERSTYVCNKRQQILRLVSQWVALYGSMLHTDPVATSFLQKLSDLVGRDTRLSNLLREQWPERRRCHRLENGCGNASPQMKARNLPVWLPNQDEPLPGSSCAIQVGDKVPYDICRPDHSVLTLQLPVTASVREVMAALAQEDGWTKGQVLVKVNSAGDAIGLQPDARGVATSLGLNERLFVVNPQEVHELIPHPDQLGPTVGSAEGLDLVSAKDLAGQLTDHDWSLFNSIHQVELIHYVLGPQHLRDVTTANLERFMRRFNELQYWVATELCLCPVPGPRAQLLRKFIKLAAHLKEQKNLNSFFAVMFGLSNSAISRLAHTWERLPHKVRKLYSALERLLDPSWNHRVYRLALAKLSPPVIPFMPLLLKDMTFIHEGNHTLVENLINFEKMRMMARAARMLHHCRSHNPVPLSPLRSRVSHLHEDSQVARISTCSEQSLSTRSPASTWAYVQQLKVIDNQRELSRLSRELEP

COc1ccc2ccccc2c1C(O)c1nccn1C (stereo not drawn)
inactive: Potency [2] | Potency [3] | Potency [4] | Potency [5]
active: Potency [1] 8.19 µM

CC(=O)Nc1ccc(NC(=O)C2Cc3c(-c4ccc5c(c4)OCO5)ccnc3O2)cc1 (stereo not drawn)
inactive: Potency [2] | Potency [3] | Potency [5]

Cc1nc(Nc2ccc(Br)cc2Br)c([N+](=O)[O-])c(=O)[nH]1
inactive: Potency [2] | Potency [3] | Potency [5]

CCn1c(=O)c(C(=O)NNS(=O)(=O)c2ccc(C)cc2)c(O)c2ccccc21
inactive: Potency [3] | Potency [5]
active: Potency [2] 75.7 µM

CCOC(=O)Nc1ccccc1C(=O)Nc1cc(C)cc(C)c1
inactive: Potency [2] | Potency [3] | Potency [4] | Potency [5]
active: Potency [6] 0.631 µM

O=c1cc(N2CCCCC2)c(-c2ccccc2)nn1Cc1ccccc1
inactive: Potency [2] | Potency [3] | Potency [5]

O=C(O)c1ccccc1-c1ccc(/C=C/c2cc(C(F)(F)F)[nH]c(=O)n2)o1
active: Potency [3] 89.1 µM
inactive: Potency [1] | Potency [2] | Potency [4] | activity change, negative = inhibition [5] 309% [at 30.8 µM]

CCn1cc(C=C2C(=O)c3ccccc3C2=O)c2ccccc21
inactive: Potency [2] | Potency [3] | Potency [4] | Potency [5] | Potency [6]
active: Potency [1] 14.6 µM

CCOc1ccc(S(=O)(=O)N2CCCCC2)c(C)c1C
inactive: Potency [2] | Potency [3] | Potency [5]

COc1ccc(Cl)cc1NC(=O)CN(C)Cc1ccc(OC)c(OC)c1
inactive: Potency [2] | Potency [3] | Potency [5]

O=C1CSC(=Nc2ccccc2)N1Cc1ccccc1
inactive: Potency [2] | Potency [3] | Potency [5]

CCCC(CNC(C)=O)(C1=CCCCC1)c1ccccc1 (stereo not drawn)
inactive: Potency [2] | Potency [3] | activity change, negative = inhibition [5] 1.17% [at 30.8 µM] | activation [6] 15.1% [at 30.8 µM]

O=C(O)CCCN1C(=O)/C(=C/c2cn(-c3ccccc3)nc2-c2cccs2)SC1=S
inactive: Potency [2] | Potency [5]
active: Potency [3] 112 µM | Potency [6] 15.8 µM

CCOC(=O)C1Oc2ccccc2C(c2ccc(F)cc2)=C1C(=O)OC (stereo not drawn)
inactive: Potency [2] | Potency [3] | activity change, negative = inhibition [5] -24.6% [at 30.8 µM] | activation [6] 13.2% [at 30.8 µM]

C=C1SC(Nc2c(C)cc(C)cc2C)=NC12CCCCC2
inactive: Potency [2] | Potency [3] | Potency [5] | Potency [6]

Cc1ccc(C2N(c3cccc(Cl)c3)C(=O)N3CCCN23)cc1 (stereo not drawn)
inactive: Potency [2] | Potency [3] | activity change, negative = inhibition [5] -4.78% [at 30.8 µM] | activation [6] 3.03% [at 30.8 µM]

O=C(/C=C/c1cccc(Cl)c1Cl)OCC(=O)N1CCOCC1
inactive: Potency [2] | Potency [3] | Potency [5] | Potency [6]

COc1ccc(NS(=O)(=O)c2ccc(S(=O)(=O)N3CCCC3)cc2)cc1
inactive: Potency [2] | Potency [3] | activity change, negative = inhibition [5] -8.86% [at 30.8 µM] | activation [6] 24.5% [at 30.8 µM]

O=C(O)c1cnn(-c2nc(-c3ccc(Cl)c(Cl)c3)cs2)c1C(F)(F)F
active: Potency [2] 75.7 µM
inactive: Potency [3] | Potency [5] | Potency [6]

CC1CN(c2nc(-c3ccccc3)nc3ccccc23)CC(C)O1 (stereo not drawn)
inactive: Potency [2] | Potency [3] | activity change, negative = inhibition [5] 3.46% [at 30.8 µM] | activation [6] 21.3% [at 30.8 µM]

CCCNC(=O)c1ccc(N2CCC3(CC2)CC(c2ccccc2)=NO3)c(NC(=O)c2ccccc2)c1
inactive: Potency [2] | Potency [3] | Potency [5] | Potency [6]

CC(C)c1nc2cc(Cl)ccc2n(Cc2ccccc2)c1=O
inactive: Potency [2] | Potency [3] | Potency [5] | Potency [6]

COc1ccc2cc(S(=O)(=O)N3CCCC3)ccc2c1
inactive: Potency [2] | Potency [3] | activity change, negative = inhibition [5] -17.9% [at 30.8 µM] | activation [6] 13.3% [at 30.8 µM]

Cc1cc(C)c(C(=O)c2ccccc2)c(C)c1
inactive: Potency [2] | Potency [3] | Potency [5] | Potency [6]

Cc1ccc(C2(c3noc(CN(C)CC4CCCCO4)n3)CCCC2)cc1 (stereo not drawn)
inactive: Potency [2] | Potency [3] | activity change, negative = inhibition [5] -7.57% [at 30.8 µM] | activation [6] -0.372% [at 30.8 µM]

COc1ccc(S(=O)(=O)N2CCCC2)c2ccccc12
inactive: Potency [2] | Potency [3] | activity change, negative = inhibition [5] -10.4% [at 30.8 µM] | activation [6] 9.58% [at 30.8 µM]

COC(=O)c1ccccc1C(=O)c1c(C)cc(C)cc1C
inactive: Potency [2] | Potency [3] | activity change, negative = inhibition [5] 4.03% [at 30.8 µM] | activation [6] 0.931% [at 30.8 µM]

CCCC[C@@H]1C=C(C(=O)O)[C@H](c2ccc(Cl)c(Cl)c2)N1S(=O)(=O)c1ccc(C)cc1
active: Potency [2] 84.9 µM
inactive: Potency [3] | Potency [5] | Potency [6]

COc1ccc(S(=O)(=O)Nc2ncccc2C)c2ccccc12
inactive: Potency [2] | Potency [3] | Potency [5] | Potency [6]

O=C1[C@H]2CCC=C[C@H]2[C@H](c2ccccc2Br)N1Cc1ccccc1
inactive: Potency [2] | Potency [3] | Potency [5] | Potency [6]
